{"source": "PubChem BioAssay (NCATS)", "note": "Records with an inconclusive call do not appear. Active and inactive are the calls of the source. Calls follow the shape of the dose curve; as a rule, active = well fitted curve in the direction sought with a large enough effect; inconclusive = small, poorly fitted or top-dose-only effect, or another doubt; inactive = no such curve, though single readings can be large; an effect the other way counts as inactive or inconclusive.", "data": [{"target": "Aldehyde dehydrogenase, mitochondrial (Homo sapiens) (UniProt P05091)", "assay": "qHTS for Inhibitors of the Aldehyde Dehydrogenase Family (ALDH2) Primary screen (AID 2061308);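 also: plate controls were vehicle for no effect and reference inhibitor for full effect; nearly all actives have a fitted effect of over 55% in size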", "conditions": "ALDH2 enzyme inhibition qHTS, 1536-well; series mostly up to 56 µM; activity change, negative = inhibition: at the top concentration", "values": [{"smiles": "O=C(O)c1ccc(-c2noc(-c3ccccc3C(F)(F)F)n2)cc1", "activity change, negative = inhibition": "4.99% (inactive)"}, {"smiles": "O=C(CNC(=O)c1ccncc1)OC(C(=O)Nc1cc(C(F)(F)F)ccc1Cl)c1ccccc1", "note": "(stereo not drawn)", "activity change, negative = inhibition": "-11.3% (inactive)"}, {"smiles": "CC(=O)Nc1ccc(S(=O)(=O)N2CCN(c3ccc(C(C)=O)cc3)CC2)cc1", "activity change, negative = inhibition": "9.46% (inactive)"}, {"smiles": "COc1cc2nc(N3CCN(C)CC3)nc(NCCN(C)C)c2cc1OC", "activity change, negative = inhibition": "7.41% (inactive)"}, {"smiles": "N#Cc1ccc(Nc2ncc(-c3cccc4ccccc34)o2)cc1", "activity change, negative = inhibition": "9.13% (inactive)"}, {"smiles": "Cc1ccc(S(=O)(=O)Nc2cnccc2C(=O)Nc2nc(-c3nc4ccccc4s3)cs2)cc1", "activity change, negative = inhibition": "5.81% (inactive)"}, {"smiles": "O=C(Nc1ccc(-c2nc3ccccc3[nH]2)cc1)c1ccc(Cl)c(Cl)c1", "activity change, negative = inhibition": "-16.3% (inactive)"}, {"smiles": "Cc1ccc(-c2cc(C(=O)N3CC[S+](=O)([O-])CC3)c3ccccc3n2)cc1C", "activity change, negative = inhibition": "1.76% (inactive)"}, {"smiles": "Cc1cc2c(s1)c1cnn(Cc3cccc(Cl)c3)c(=O)c1n2C", "activity change, negative = inhibition": "5.84% (inactive)"}, {"smiles": "Cc1nnc(-c2cnn(C)c2N)n1CCCc1ccccn1", "activity change, negative = inhibition": "-0.751% (inactive)"}, {"smiles": "O=C(OCC#CCSc1nnc(-c2cccc3ccccc23)o1)c1sc(Cl)c(Cl)c1Cl", "activity change, negative = inhibition": "3.04% (inactive)"}, {"smiles": "Cc1cc(C)n2ncc(C(=O)Nc3ccccc3C)c2n1", "activity change, negative = inhibition": "2% (inactive)"}, {"smiles": "Cc1ccc(NS(=O)(=O)c2cc3c(cc2C)OCC(=O)N3)cc1C", "activity change, negative = inhibition": "8.44% (inactive)"}, {"smiles": "COc1cccc(CNc2ccc(S(=O)(=O)Nc3cnc4ccccc4c3)cc2)c1O", "activity change, negative = inhibition": "-21.7% (inactive)"}, {"smiles": "O=C(NC1CCCc2c1cnn2-c1ccc(F)cc1F)c1cnon1", "note": "(stereo not drawn)", "activity change, negative = inhibition": "-3.34% (inactive)"}, {"smiles": "O=C1CCCC2=C1C1(CCCC1)N=C(Nc1nc3cc(Cl)ccc3o1)N2", "activity change, negative = inhibition": "-6.49% (inactive)"}, {"smiles": "O=C1CCCC2=C1C(c1ccncc1Cl)N=C(Nc1nc3ccccc3o1)N2", "note": "(stereo not drawn)", "activity change, negative = inhibition": "3.52% (inactive)"}, {"smiles": "CCN(CC)CCCC(C)n1c(-c2ccccc2)nc2c(N(CCOC)CCOC)nc(C)nc21", "note": "(stereo not drawn)", "activity change, negative = inhibition": "5.24% (inactive)"}, {"smiles": "Cc1ccc(S(=O)(=O)Nc2cnccc2C(=O)Nc2nc3ccccc3s2)cc1", "activity change, negative = inhibition": "-8.04% (inactive)"}, {"smiles": "Cc1cc(-c2nnc3n2CCCCCCC3)c(C)n1-c1ccccc1", "activity change, negative = inhibition": "-17.6% (inactive)"}, {"smiles": "O=C(O)c1ccc2c(c1)C(=O)N([C@H](Cc1ccc(Cl)cc1)C(=O)O)C2=O", "activity change, negative = inhibition": "2.58% (inactive)"}, {"smiles": "C[C@@H]1CC[C@]2(C(=O)O)CC[C@]3(C(=O)O)C(=CCC4[C@@]5(C)CC[C@H](O[C@@H]6O[C@@H](C)[C@H](O[C@@H]7O[C@H](CO)[C@@H](O)[C@H](O)[C@H]7O)[C@@H](O)[C@H]6O)C(C)(C)C5CC[C@]43C)C2[C@H]1C", "note": "(stereo partly drawn)", "activity change, negative = inhibition": "18% [at 16.9 µM] (inactive)"}, {"smiles": "COc1cccc(-c2nnc3n2N=C(c2cc(OC)ccc2OC)CS3)c1", "activity change, negative = inhibition": "14.8% (inactive)"}]}, {"target": "Retinaldehyde dehydrogenase 3 (Homo sapiens) (UniProt P47895)", "assay": "qHTS for Inhibitors of the Aldehyde Dehydrogenase Family (ALDH1A3) Primary screen (AID 2061315);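 also: plate controls were DMSO vehicle for no effect and reference inhibitor for full effect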", "conditions": "ALDH inhibition qHTS; series mostly up to 56 µM; activity change, negative = inhibition: at the top concentration", "values": [{"smiles": "Cc1c(P(=S)(c2ccccc2)c2ccccc2)[n+]2ccccc2n1Cc1ccccc1", "activity change, negative = inhibition": "-1.37% (inactive)"}, {"smiles": "CCOc1ccc(CCNC(=O)c2cccc(C(=O)c3ccccc3)c2)cc1OCC", "activity change, negative = inhibition": "-5.18% (inactive)"}, {"smiles": "O=C(CN1C(=O)N/C(=C\\c2cn(-c3cccc(C(=O)O)c3)cn2)C1=O)Nc1ccc(Cl)cc1", "activity change, negative = inhibition": "16.9% (inactive)"}, {"smiles": "O=S1(=O)N=C(Oc2ccccc2C(F)(F)F)c2ccccc21", "activity change, negative = inhibition": "-0.889% (inactive)"}, {"smiles": "O=S(=O)(Nc1ccc(C2CCNCC2)cc1)c1ccc(NCc2cccc(Cl)c2O)cc1", "activity change, negative = inhibition": "-12.9% (inactive)"}, {"smiles": "CC1=CCC(O)C2(C)CCC3C(C)C(=O)OC3C12", "note": "(stereo not drawn)", "activity change, negative = inhibition": "1.09% (inactive)"}, {"smiles": "C[S+](=O)([O-])c1ccc(-c2ccc(=O)n(CC(=O)NCCc3ccccc3)n2)cc1", "activity change, negative = inhibition": "-18.2% (inactive)"}, {"smiles": "O=C(Nc1ccccc1)Nc1ccccc1", "activity change, negative = inhibition": "-25.1% (inactive)"}, {"smiles": "COc1ccc(NC(=O)c2cnn3c(C)cc(C)nc23)cc1F", "activity change, negative = inhibition": "-15.6% (inactive)"}, {"smiles": "O=[S+]([O-])(c1ccc2c(c1)OCCO2)N1CCN([S+](=O)([O-])c2c(F)cc(F)cc2Br)CC1", "activity change, negative = inhibition": "4.68% (inactive)"}, {"smiles": "COc1cc(Nc2nc(-c3ccncc3)nc3ccccc23)ccc1F", "Potency": "inactive"}, {"smiles": "COc1cc(O)c(C(CC(=O)N2CCC[C@@H](C)C2)c2ccc3c(c2)OCO3)c(OC)c1", "note": "(stereo partly drawn)", "activity change, negative = inhibition": "-7.71% [at 114 µM] (inactive)"}, {"smiles": "c1ccc(OCc2nnc3n2N=C(c2ccccc2)CS3)cc1", "Potency": "inactive"}, {"smiles": "CCN(CCc1cn(C)cn1)c1ncnc2ccc(-c3ccc4c(c3)OCO4)cc12", "activity change, negative = inhibition": "7.96% (inactive)"}, {"smiles": "O=C(Cc1ccccc1)NC(c1ccco1)c1cc(Cl)c2cccnc2c1O", "note": "(stereo not drawn)", "activity change, negative = inhibition": "-3.36% (inactive)"}, {"smiles": "Cc1cc(C)nc(NC(=S)N2CCN(c3ncccc3C#N)CC2)c1", "activity change, negative = inhibition": "9.89% (inactive)"}, {"smiles": "CC(=O)NCc1cc(Cl)c2cccnc2c1O", "activity change, negative = inhibition": "-4.15% (inactive)"}, {"smiles": "O=C(O)c1ccc(-c2noc(-c3ccccc3C(F)(F)F)n2)cc1", "activity change, negative = inhibition": "-17.4% (inactive)"}, {"smiles": "O=C(CNC(=O)c1ccncc1)OC(C(=O)Nc1cc(C(F)(F)F)ccc1Cl)c1ccccc1", "note": "(stereo not drawn)", "activity change, negative = inhibition": "0.0625% (inactive)"}, {"smiles": "CC(=O)Nc1ccc(S(=O)(=O)N2CCN(c3ccc(C(C)=O)cc3)CC2)cc1", "activity change, negative = inhibition": "-23.5% (inactive)"}, {"smiles": "COc1cc2nc(N3CCN(C)CC3)nc(NCCN(C)C)c2cc1OC", "activity change, negative = inhibition": "-8.88% (inactive)"}, {"smiles": "N#Cc1ccc(Nc2ncc(-c3cccc4ccccc34)o2)cc1", "activity change, negative = inhibition": "0.747% (inactive)"}, {"smiles": "Cc1ccc(S(=O)(=O)Nc2cnccc2C(=O)Nc2nc(-c3nc4ccccc4s3)cs2)cc1", "activity change, negative = inhibition": "8.23% (inactive)"}, {"smiles": "O=C(Nc1ccc(-c2nc3ccccc3[nH]2)cc1)c1ccc(Cl)c(Cl)c1", "activity change, negative = inhibition": "-4.47% (inactive)"}, {"smiles": "Cc1ccc(-c2cc(C(=O)N3CC[S+](=O)([O-])CC3)c3ccccc3n2)cc1C", "activity change, negative = inhibition": "-3.95% (inactive)"}, {"smiles": "Cc1cc2c(s1)c1cnn(Cc3cccc(Cl)c3)c(=O)c1n2C", "activity change, negative = inhibition": "-2.55% (inactive)"}, {"smiles": "Cc1nnc(-c2cnn(C)c2N)n1CCCc1ccccn1", "activity change, negative = inhibition": "-2.41% (inactive)"}, {"smiles": "O=C(OCC#CCSc1nnc(-c2cccc3ccccc23)o1)c1sc(Cl)c(Cl)c1Cl", "activity change, negative = inhibition": "-0.267% (inactive)"}, {"smiles": "Cc1cc(C)n2ncc(C(=O)Nc3ccccc3C)c2n1", "activity change, negative = inhibition": "2.16% (inactive)"}, {"smiles": "Cc1ccc(NS(=O)(=O)c2cc3c(cc2C)OCC(=O)N3)cc1C", "activity change, negative = inhibition": "-22.6% (inactive)"}, {"smiles": "COc1cccc(CNc2ccc(S(=O)(=O)Nc3cnc4ccccc4c3)cc2)c1O", "activity change, negative = inhibition": "-12.3% (inactive)"}, {"smiles": "O=C(NC1CCCc2c1cnn2-c1ccc(F)cc1F)c1cnon1", "note": "(stereo not drawn)", "activity change, negative = inhibition": "0.594% (inactive)"}, {"smiles": "O=C1CCCC2=C1C1(CCCC1)N=C(Nc1nc3cc(Cl)ccc3o1)N2", "activity change, negative = inhibition": "16.6% (inactive)"}, {"smiles": "O=C1CCCC2=C1C(c1ccncc1Cl)N=C(Nc1nc3ccccc3o1)N2", "note": "(stereo not drawn)", "activity change, negative = inhibition": "13% (inactive)"}, {"smiles": "CCN(CC)CCCC(C)n1c(-c2ccccc2)nc2c(N(CCOC)CCOC)nc(C)nc21", "note": "(stereo not drawn)", "activity change, negative = inhibition": "25.8% (inactive)"}, {"smiles": "Cc1ccc(S(=O)(=O)Nc2cnccc2C(=O)Nc2nc3ccccc3s2)cc1", "activity change, negative = inhibition": "8.12% (inactive)"}, {"smiles": "Cc1cc(-c2nnc3n2CCCCCCC3)c(C)n1-c1ccccc1", "activity change, negative = inhibition": "12.2% (inactive)"}, {"smiles": "O=C(O)c1ccc2c(c1)C(=O)N([C@H](Cc1ccc(Cl)cc1)C(=O)O)C2=O", "activity change, negative = inhibition": "-2.7% (inactive)"}, {"smiles": "C[C@@H]1CC[C@]2(C(=O)O)CC[C@]3(C(=O)O)C(=CCC4[C@@]5(C)CC[C@H](O[C@@H]6O[C@@H](C)[C@H](O[C@@H]7O[C@H](CO)[C@@H](O)[C@H](O)[C@H]7O)[C@@H](O)[C@H]6O)C(C)(C)C5CC[C@]43C)C2[C@H]1C", "note": "(stereo partly drawn)", "activity change, negative = inhibition": "13.6% [at 16.9 µM] (inactive)"}, {"smiles": "COc1cccc(-c2nnc3n2N=C(c2cc(OC)ccc2OC)CS3)c1", "activity change, negative = inhibition": "5.53% (inactive)"}]}]}
